In the library only some 0.24% were active in any assay of this set; here they are far more common.
Bcl-XL Bim block = disrupts Bim peptide binding to human Bcl-XL; bead flow cytometry, fluorescence; inhibition, % at 10 µM; 0.04% of 190,000 active; AID 1007
Bim-Bcl-W = inhibitors of Bim-Bcl-W interaction, human; Q92843; bead-based flow cytometry, Bim peptide-Bcl-W binding; AID 952; 0.02% of 190,000 active; inhibition, % at 10 µM;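 note: 0% = bound tracer without compound and 100% = peptide blocker; higher means less fluorescent Bim peptide bound to Bcl-W beads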
Target sequence (Q92843 whole entry, looked up): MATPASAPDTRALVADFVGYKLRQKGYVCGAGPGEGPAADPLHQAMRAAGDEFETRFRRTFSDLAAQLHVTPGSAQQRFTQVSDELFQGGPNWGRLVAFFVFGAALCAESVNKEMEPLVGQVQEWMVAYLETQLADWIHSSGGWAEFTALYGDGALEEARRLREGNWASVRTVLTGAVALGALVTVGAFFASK
PKD1 inh = blocks activity of human protein kinase D1. Q15139. PKD1 kinase fluorescence polarization assay. inhibition, % (no concentration beside the values). 0.056% of 200,000 active. AID 797; in the data active = inhibition above about 50%
Bfl-1 Bim block = human Bim-Bfl-1 interaction inhibition | Q16548 | Bead-based flow cytometry, Bim-Bfl-1 binding inhibition | inhibition, % at 10 µM | 0.12% of 190,000 active | AID 1008;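 note: 0% = wells without compound plus tracer and 100% = blocker peptide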
Bim-Bcl-2 = human Bim-Bcl-2 interaction inhibition; P10415; Bead-based flow cytometry, Bim peptide-Bcl-2 binding; inhibition, % at 10 µM; 0.06% of 190,000 active; in the data active = inhibition above about 40%;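 note: 0% = no compound wells with probe peptide and 100% = reference peptide inhibitor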
Target sequence (P10415 whole entry, looked up): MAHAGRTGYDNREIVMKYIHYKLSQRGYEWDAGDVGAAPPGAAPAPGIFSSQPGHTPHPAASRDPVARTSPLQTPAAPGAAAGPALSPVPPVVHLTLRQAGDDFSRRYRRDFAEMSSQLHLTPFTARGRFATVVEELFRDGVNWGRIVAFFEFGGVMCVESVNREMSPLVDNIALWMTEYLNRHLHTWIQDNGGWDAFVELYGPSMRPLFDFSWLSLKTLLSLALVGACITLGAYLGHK
Bcl-B Bim block = disrupts Bim peptide binding to human Bcl-B | Q9HD36 | bead-based flow cytometry | inhibition, % at 10 µM | 0.073% of 190,000 active;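 note: 0% = tracer peptide without compound and 100% = reference inhibitor peptide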
FP interf 140K = counter-screen for PKD inhibitors: fluorescence polarization interference; shares compounds with PKD1 inh; PKD1 FP assay interference counter-screen; inhibition, % at 10 µM; 85 tested, under 10 active; AID 1315; call rule not given here
Bim-Bcl-XL DR = dose-response confirmed modulator of Bim binding to human Bcl-XL; bead-based flow cytometry; 40 tested, under 10 active; shares compounds with Bfl-1 Bim block; inhibition of binding at 100 µM; call rule not given here
Active calls of the source: *; · = not tested or not shown. Cut-off read from the data, not from the text of the source, unless noted: active = inhibition above about 40%.

SMILES | Bcl-XL Bim block | Bim-Bcl-W | PKD1 inh | Bfl-1 Bim block | Bim-Bcl-2 | Bcl-B Bim block | FP interf 140K | others
COc1ccccc1-n1c(-c2ccccc2)c[nH]c1=S | -2 | 3 | -12 | 22 | 3 | -20 | · | Bim-Bcl-XL DR=2.1
Cc1c(C(=O)N/N=C/c2ccc(O)c(Br)c2)sc(N)c1C#N | 9 | 8 | 76* | -1 | -1 | 4 | -17
COCCCNC(=O)C1CCCN(S(C)(=O)=O)C1 (stereo unspecified) | -1 | -1 | -12 | 0 | 3 | -4 | ·
CC(=O)OCCCNc1cc(Sc2nc3ccccc3s2)c2nonc2c1[N+](=O)[O-] | 3 | 11 | 5 | 48* | 2 | -4 | · | Bim-Bcl-XL DR=4.7
COCC(C)n1c(C)cc(C(=O)COC(=O)c2nc3nc(C)cc(C)n3n2)c1C (stereo unspecified) | -1 | 0 | 98* | -1 | 0 | 3 | -6
CCOc1ccccc1CNc1ccc(O)cc1 | 4 | 23 | -12 | 44* | 11 | -15 | · | Bim-Bcl-XL DR=0.043
O=C(Nc1ccccc1Cl)ON=C1c2ccccc2-c2ccccc21 | 3 | 8 | 61* | -11 | -2 | -3 | -11
O=C1CC(N2CCc3ccccc32)C(=O)N1c1ccc(F)cc1 (stereo unspecified) | 2 | 0 | -8 | -3 | -2 | 0 | ·
COc1ccc(-c2ccc(CCC(=O)O)n2NC(=O)c2cccs2)cc1 | -7 | 0 | -10 | -23 | -10 | -8 | ·
CCOc1ccc2noc3c2c1C(=O)c1ccccc1-3 | 3 | 3 | 97* | 3 | 0 | 2 | 62*
COC(=O)C(Cc1ccccc1)P(=O)(c1ccccc1)c1ccccc1 (stereo unspecified) | -6 | -4 | -10 | -2 | -2 | -10 | ·
C=CCOc1ccc(C2C(C(=O)c3cccs3)=C(O)C(=O)N2c2nnc(C)s2)cc1 (stereo unspecified) | · | · | 7 | · | · | · | ·
O=C(Nc1ccccc1)ON=C1c2ccccc2-c2ccccc21 | 0 | 0 | 51* | -2 | -1 | -5 | 4
CC1CCN(CCCn2c(SCC(=O)Nc3ccccc3Cl)nc3ccccc3c2=O)CC1 | -1 | -1 | 0 | 0 | -1 | -1 | ·
O=C1c2ccccc2C(=O)N1CN(C(=O)COc1ccc(Cl)cc1Cl)c1cccc(F)c1 | -2 | 2 | 0 | -5 | 0 | 16 | · | Bim-Bcl-XL DR=-1.4
O=C(Nc1ccsc1C(=O)NC1CC1)c1ccccc1 | 1 | -1 | 50* | -8 | -6 | -6 | -10
Cc1ccc(-c2csc(NC(=O)CSc3nc4ccccc4c(=O)n3CCCN(C)C)n2)cc1 | 1 | 0 | 2 | -1 | 2 | -5 | ·
CC(c1ccco1)N(C(=O)c1ccccc1NS(=O)(=O)c1ccc(Cl)c([N+](=O)[O-])c1)c1ccccn1 (stereo unspecified) | -4 | -1 | -6 | 2 | -1 | 0 | ·
CCOC(=O)c1[nH]c2cc(OC)c(OC)cc2c1NC(=O)CN1CCN(C)CC1 | 0 | 1 | 76* | -1 | -2 | 1 | -2
Cc1ccc(-c2cc(C(=O)Nc3nccs3)c3ccccc3n2)o1 | 0 | 4 | -1 | 37 | 11 | -3 | · | Bim-Bcl-XL DR=-0.51
CCN(CC)c1ccc(/C=C2\CCC(/C=N/NC(=O)c3ccc(=O)n(C)c3)=C2N2CCOCC2)cc1 | -4 | -2 | -13 | 3 | 5 | 2 | ·
COc1ccc(CCN(C)C(=O)C2CCN(Cc3ccc(C)cc3)CC2)cc1OC | -2 | 0 | -8 | -2 | -2 | 0 | ·
NC(=NCCc1c[nH]c2ccccc12)NS(=O)(=O)c1cc(F)ccc1F | -3 | -1 | 52* | 0 | -4 | -7 | -15
O=C(CNC(=O)c1ccc(S(=O)(=O)N2CCCC2)cc1)N/N=C/c1ccc(Cl)cc1 | -4 | -2 | -8 | -12 | -6 | -6 | ·
COc1cc(CNc2ccc3[nH]c(=O)[nH]c3c2)cc(Br)c1OCC(=O)NC(C)(C)C | 2 | 21 | 1 | 9 | -3 | -8 | · | Bim-Bcl-XL DR=2.9
CNC(CC(=O)c1ccc([N+](=O)[O-])cc1)C(Cl)(Cl)Cl (stereo unspecified) | 2 | 3 | -3 | 55* | 11 | 4 | · | Bim-Bcl-XL DR=2.4
O=C(Nc1cccc([N+](=O)[O-])c1)C12CC3CC(C1)CC(n1cnc([N+](=O)[O-])n1)(C3)C2 | 0 | 0 | 62* | 0 | -1 | 1 | 0
CC(=O)Nc1ccc2c(c1)c1ccccc1n2C(C)=O | -2 | -1 | 59* | -1 | -2 | -2 | -13
CC(=O)Oc1ccc(-c2cccc(C(=O)NCCCO)c2)cc1 | -6 | -3 | -6 | -1 | -4 | -8 | ·

Screening data: PubChem BioAssay, several laboratories
